The list is not random: actives were taken first. Their share in the collection is about 3.6%.
NRP1-CendR mod – modulators of CendR peptide binding to human neuropilin-1; 360,000 compounds, 0.85% hits; inhibition, % at 25 µM; FAM-RPARPAR peptide binding to NRP-1, fluorescence polarization;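 active means inhibition or corrected inhibition above about 18%, plus a signal ratio from 0.5 to 1.5, limit read from the data, passing the limit was not always enough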
CRFR2-BP antag – CRF-BP/CRF-R2 complex antagonism | AID 588475 | HEK293 CRF-R2/CRF-BP, CRF-induced calcium fluorescence | inhibition, % at 11.8 µM | 350,000 compounds, 0.59% hits;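 active means inhibition of the ligand-induced calcium signal above about 50% at the single tested concentration, limit read from the data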
FAS TE block – blocks the thioesterase domain of human fatty acid synthase; 360,000 compounds, 0.67% hits; recombinant FAS-TE, OMFH fluorogenic substrate, fluorescence endpoint; inhibition, % at 15 µM; AID 602261; P49327;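 active means compounds whose normalised, plate-corrected inhibition of enzyme fluorescence in the single-dose primary screen is 50% or more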;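 further: 0% = DMSO with enzyme and 100% = substrate without enzyme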
Myeloid diff 2 – compounds promoting myeloid differentiation; ER-HoxA9 myeloid progenitors, lysozyme-GFP differentiation, flow cytometry; calls only at 10 µM; 360,000 compounds, 1% hits; AID 624256;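 active means normalized GFP-positive differentiation at or above the plate's own cutoff, the solvent-only control mean plus 3 SD; inconclusive means no clear call, values can overlap the other calls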;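 further: cells exposed to compound for four days before flow analysis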
NadD inh – NadD (S. aureus) enzyme inhibition | 360,000 compounds, 0.78% hits | AID 602399 | purified NadD enzyme, colorimetric absorbance read-out | inhibition, % at 20 µM; in the data active means inhibition above about 26%
Myeloid diff – compounds promoting myeloid differentiation. 2,300 compounds, 2% hits. calls only. AID 651706. shares compounds with Myeloid diff 2. ER-HoxA9 myeloid progenitors, GFP/Mac1 double-positive flow;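 active means share of green or green-and-red cells above 9 and 9% in run 1 or 4 and 3% in run 2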
GFP autofluor – flagged as fluorescent in myeloid differentiation counter-screen | shares compounds with Myeloid diff 2 | ER-HoxA9 myeloid progenitors, no estrogen, GFP autofluorescence flow cytometry; vehicle wells 0%, positive control 100% | fluorescence response, % (concentration not given with the values) | 2,300 compounds, 7.4% hits;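 active means over 5% cells positive for green fluorescent reporter, or over 2% positive for both it and APC stain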;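 further: range taken on the double positive population between DMSO and positive control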
An asterisk follows results filed as active; i = inactive; ? = inconclusive; . = no result shown; + = active, no number.

SMILES	NRP1-CendR mod	CRFR2-BP antag	FAS TE block	Myeloid diff 2	NadD inh	Myeloid diff	GFP autofluor
O=C(Nc1ccccc1N1CCCC1)c1ccc(Br)o1	-15	4	-3	i	-4	.	.
COc1ccc(N2CCN(C(=O)c3cccc(NS(=O)(=O)c4cccc(F)c4)c3)CC2)cc1	3	14	5	i	0	.	.
COc1ccc(-c2ccc3c(c2)C2CC3CCN2)cc1 (stereo not given)	5	-10	-6	i	6	.	.
COC(=O)C(c1ccccc1)N(Cc1cccc(CN(C(C(=O)OC)c2ccccc2)S(C)(=O)=O)c1)S(C)(=O)=O (stereo not given)	10	0	23	i	-3	.	.
O=C(/C=C/c1ccco1)NC(=S)Nc1ccccc1O	-26	26	0	i	-5	.	.
CC1CC(C)CN(C(=O)c2ccc(S(=O)(=O)N3CC(C)CC(C)C3)cc2)C1 (stereo not given)	12	2	12	i	3	.	.
CN(C)S(=O)(=O)c1ccc(C(=O)Nc2nc(-c3ccccc3)c(C(=O)c3ccccc3)s2)cc1	8	26	38	i	24	.	.
COc1ccc2c(c1)C(CC(C)=O)N(c1ccc(-c3cccs3)cc1)C(c1ccsc1)=C2 (stereo not given)	-41	.	15	+	11	i	0
O=C(CCN1C(=O)S/C(=C\c2ccccc2)C1=O)Nc1ccc(S(=O)(=O)Nc2nccs2)cc1	-41	2	7	i	29	.	.
C[C@H](N)C(=O)N1CCC(C(=O)N[C@@H](Cc2ccccc2)C(=O)Nc2ccc(F)cc2)CC1	-7	-6	-8	i	-4	i	0
CC(=O)NC(c1cc(Cl)c2cccnc2c1O)C(C)C (stereo not given)	6	9	3	?	-1	.	.
CCn1c(SC)nnc1C1CCN(CC(=O)Nc2ccccc2N2CCOCC2)CC1	9	-5	-2	i	9	.	.
Cc1cccc(NC(=O)c2ccccc2SCc2ccc(F)cc2)n1	7	12	24	+	-1	i	0
Cc1cc2cc(CNC(=O)c3cccc([N+](=O)[O-])c3)ccc2n1C	12	-35	31	i	-4	.	.

Source: PubChem BioAssay (several laboratories)
